# Source: PubChem (several laboratories)
# DNA FID counter: compounds displacing fluorescent DNA intercalator, primary screen, artefact control for HCV NS3 helicase inhibitor project, biochemical, FID fluorescence; DNA fluorescent intercalator displacement; inhibition, % at 7.9 µM; 290,000 tested, 0.17% active; AID 1845, 2009; in the data active means inhibition above about 37%;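 further: 0% = vehicle and 100% = reference compound; higher means more ethidium bromide displaced from hairpin DNA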
# RAD54 inh: inhibitors of human RAD54 branch migration, primary screen, biochemical, fluorescence, single point | DNA repair and recombination protein RAD54-like (Homo sapiens), Q92698 | RAD54 Holliday junction branch migration, FAM/BHQ fluorescence | inhibition, % at 10.4 µM | 360,000 tested, 0.14% active;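 active means mean normalized replicate activity at least 40 and at least half of replicates scoring 40 or more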;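 further: 0% = median of neutral control wells and 100% = median of positive control wells; inhibitors cause a drop in the FAM fluorescence signal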
# miR-122 sensor: miR-122 Renilla sensor signal increase in Huh7, primary screen, miR-122 inhibitor project, cell-based, single point, plate reader. AID 602342, 2012. Huh7 miR-122 Renilla luciferase sensor, 48 h; neutral wells = 0, positive control = 100. 340,000 tested, 0.3% active. activation (reporter increase), % at 12.5 µM;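 active means mean replicate activation score at least 90 and every replicate individually at or above 90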;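 further: higher luciferase means less miR-122 activity so hits act as miR-122 inhibitors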
# NRP1-CendR mod: modulators of CendR peptide binding to NRP-1, primary screen, biochemical, fluorescence polarization, uHTS | inhibition, % at 25 µM | Neuropilin-1 (Homo sapiens), O14786 | FAM-RPARPAR peptide binding to NRP-1 | AID 602438, 2012 | 360,000 tested, 0.85% active;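 active means inhibition or corrected inhibition above about 18%, plus a signal ratio from 0.5 to 1.5, limit read from the data, passing the limit was not always enough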
# N-glyco inh: increase of ERlucT glycosylation luciferase signal, primary screen, N-linked glycosylation inhibitor project, D54 ERlucT cells, luminescence, set 2. D54 ERlucT glycosylation luciferase reporter, 24 h; percent of 100 nM tunicamycin response. 360,000 tested, 0.23% active. reporter increase, % at 12.5 µM;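 active means mean luciferase reporter signal, scaled so untreated is 0 and the glycosylation-blocking control 100, at or above a set limit in every replicate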;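 further: luciferase carries N-glycosylation sites so blocking glycosylation raises the light; 0% = median of neutral control wells and 100% = median of 100 nM tunicamycin wells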
# RAD52 inh: RAD52 DNA annealing inhibitors, primary screen, biochemical, FRET, single point, set 2. recombinant RAD52 DNA annealing, FRET fluorescence. inhibition, % at 18.7 µM. 360,000 tested, 0.46% active. AID 651710, 2012;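 active means every replicate showing at least 50% inhibition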
# Target sequence (P43351 whole entry, looked up): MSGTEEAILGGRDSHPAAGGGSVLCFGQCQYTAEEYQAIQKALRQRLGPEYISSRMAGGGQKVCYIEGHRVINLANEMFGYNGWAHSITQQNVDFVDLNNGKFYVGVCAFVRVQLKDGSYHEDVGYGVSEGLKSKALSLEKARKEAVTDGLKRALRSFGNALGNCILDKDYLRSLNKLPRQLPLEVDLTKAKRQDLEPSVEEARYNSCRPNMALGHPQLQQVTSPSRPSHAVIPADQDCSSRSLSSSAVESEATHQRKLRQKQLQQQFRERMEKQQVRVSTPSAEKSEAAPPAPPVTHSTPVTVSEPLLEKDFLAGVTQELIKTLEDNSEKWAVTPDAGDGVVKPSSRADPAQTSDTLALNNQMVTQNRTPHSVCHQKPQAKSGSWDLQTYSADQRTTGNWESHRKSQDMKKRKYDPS
# * marks the source's active call; other numbers are inactive results; . = not tested or not shown; ! = not confirmed by another sample; [ ] = another dose, or the depositor's remark. Sampled rows, rich in hits. Any-hit rate of the full collection: about 1.5%.
SMILES,DNA FID counter,RAD54 inh,miR-122 sensor,NRP1-CendR mod,N-glyco inh,RAD52 inh
CCOC(=O)c1c2c(n(-c3ccc(OC)cc3)c1C)C(=O)C(=O)c1ccccc1-2,.,.,.,34*,-21,.
CC(=O)Nc1ccc(S(=O)(=O)NC(C)C(=O)NCC(c2ccco2)N(C)C)cc1 (configuration not stated),.,8,-3,27*,2,-12
O=C(C[C@@H]1C[C@@H]2c3cc(NC(=O)Nc4ccccc4)ccc3O[C@@H]2[C@@H](CO)O1)NCc1cccnc1,.,-9,3[16.7 µM],.,.,.
CO[C@@H](CN(C)C(=O)C1CCOCC1)[C@H](C)CN(C(=O)Nc1ccc(C(F)(F)F)cc1)[C@@H](C)CO,.,-1,.,.,.,-8
COc1ccc(/C=C2\SC(N3CCc4ccccc4C3)=NC2=O)cc1,-24,-4,10,-2,1,-93
O=S(=O)(c1ccc(F)cc1)N1CCCCN2[C@@H](CO)[C@@H](c3ccc(-c4ccccc4F)cc3)[C@@H]2C1,.,2,2[16.7 µM],.,.,60*
O=C(CSc1ccc(-c2ccc(F)cc2)nn1)NC1CCCCC1,-27,-9,-2,19*,-3,-7
Nc1ccc2ncccc2c1N,.,9,1,-7,12,.
COc1ccc(NS(=O)(=O)c2cc(NC(=O)C3=NN(c4ccccc4)C(=O)CC3)ccc2OC)cc1,.,9,42,27*,0,-16
C[C@H](CO)N1C[C@H](C)[C@@H](CN(C)C(=O)Nc2ccc(N3CCN(C)CC3)cc2)OCc2cn(nn2)CCCC1=O,.,5,4[16.7 µM],.,.,66*!
Cc1ccc(S(=O)(=O)Nc2cccc3c2O[C@@H](CN(C)Cc2ccc(Cl)c(Cl)c2)[C@@H](C)CN([C@H](C)CO)C3=O)cc1,.,.,37[16.7 µM],.,.,.
Cc1ccc(S(=O)(=O)N(C)C[C@H]2Oc3c(NC(=O)Nc4ccccc4)cccc3C(=O)N([C@H](C)CO)C[C@@H]2C)cc1,.,1,9[16.7 µM],.,.,24
C[C@H](CO)N1C[C@H](C)[C@@H](CN(C)Cc2ccc(C(=O)Nc3ccccc3N)cc2)Oc2ccc(NC(=O)C3CC3)cc2CC1=O,.,-4,8[16.7 µM],.,.,16
CCOC(=O)c1cc(CC)sc1NC(=O)Cc1ccsc1,-11,-7,6,22*,-5,.
Cc1n[nH]c(C)c1S(=O)(=O)N1CCOCC1,8,-6,0,27*,0,.
C[C@@H]1CC=C[C@H]2[C@H]1C(=O)N(Cc1ccccc1)[C@H]2c1ccc(-c2ccc(F)cc2)cc1F,.,0,1,9,-3,-71
C[C@H]1CN([C@@H](C)CO)C(=O)Cc2cc(NC(=O)C3CC3)ccc2O[C@@H]1CN(C)C(=O)Nc1ccc2c(c1)OCO2,.,5,2[16.7 µM],.,.,-4
NC(=O)c1ccccc1NC(=O)C(c1ccccc1)c1ccccc1,.,.,.,40*,0,-9
C[C@H]1CN([C@@H](C)CO)C(=O)c2cc(-c3ccccc3F)cnc2O[C@H]1CN(C)C(=O)CN(C)C,.,6,-1[16.7 µM],.,.,11
COc1ccc(-c2cnc3c(NC(C)=O)cc(-c4cccc(C(=O)NCCO)c4)cn23)cc1OC,.,5,.,-11,0,0
CCOC(=O)c1c(C)[nH]c(-c2csc(N)n2)c1C,-8,.,.,-54,27*,-25
Cc1ccc(S(=O)(=O)N(C)c2ccc(OCC(=O)Nc3nc4c(ccc5ccccc54)s3)cc2)cc1,0,.,.,-12,-2,.
COC(=O)C[C@H]1CC[C@H](NS(=O)(=O)c2ccc(OC)cc2)[C@H](CO)O1,.,5,.,.,.,-3
COc1ccc(NC(=O)CNc2cc(S(=O)(=O)N3CCOCC3)ccc2NCC2CCCO2)cc1 (configuration not stated),-24,-4,.,-128,1,-4
CC12CCC(=O)N1C(C(=O)NCCc1ccccc1)CS2 (configuration not stated),-4,-7,-3,25*,0,-5
